PubChem BioAssay (NCI)
The panel holds about 83,000 compounds, 20% with a hit somewhere; the sample as a whole holds those more often.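 Interpretation: 100, growth as untreated; towards 0, rising growth inhibition; 0, no net growth; 0 to -100, cell death. Compounds scoring below 10 were considered active.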 The source made the active and inactive calls.

System: A498 renal
Experiment: NCI-60 one-dose screen, 48 h (100 = growth as untreated, 0 = no growth, -100 = all killed)
Details: 10 µM unless noted
Protocol: Growth inhibition of the A498 human tumor cell line is measured as a screen for anti-cancer activity. Cells are grown in 96 well plates and exposed to the test compound for 48 hours. Compounds are tested at a single concentration, which is 10^-5 M for most compounds. The reported endpoint is percent growth (GI% or GIPRCNT), where numbers from 0 - 100% represent growth inhibition, and numbers from -100% - 0 represent cell death. For example, a value of 40 represents 60% growth inhibition. A value of 0 means no net growth occurred over the course of the experiment. A value of -40 indicates 40% of cells at the beginning of the experiment died by the end of the experiment. A value of -100 means all cells are dead at the end of the experiment.
NCI-60 Human Tumor Cell Lines Screen was performed using the standard one-dose NCI protocol, which is described in more detail at https://dtp.cancer.gov/discovery_development/nci-60/default.htm.
Compounds with GIPRCNT values below 10 were considered active. Activity score was based on GIPRCNT using the following formula: […]
Score is 0 for GIPRCNT values of 100 or above, 50 for GIPRCNT values of 0, and 100 for GIPRCNT values of -100.

SMILES | growth
O=C(O)c1cccc2c1-c1ccc(Cl)cc1C2 | 96.8% (inactive)
C=C(C)[C@@H]1CC[C@]2(C(=O)O)CC[C@]3(C)[C@H](CC[C@@H]4[C@@]5(C)C/C(=C/c6ccc(OC)cc6)C(=O)C(C)(C)[C@@H]5CC[C@]43C)[C@@H]12 | 49.6% (inactive)
Cc1ccsc1-c1ccc2c(c1)COC2(CCCN(C)C)c1ccc(F)cc1 (stereo not given) | 86.3% (inactive)
CCC1C(=O)COC1=O (stereo not given) | 91.4% (inactive)
CC(C)(C)c1nc(-c2ccc(O)c(O)c2)cs1 | 104% (inactive)
CCC(CC)C(=O)OC(C)COc1ccc(C(C)(C)C)cc1 (stereo not given) | 87.8% (inactive)
COc1ccc(-c2nc3ccccn3c2-c2nc3ccc(Cl)cc3[nH]2)cc1 | 91.9% (inactive)
O=S(=O)(NCCNc1cc(-c2cn(-c3ccccc3)nc2-c2cccc(O)c2)ccn1)c1ccc(C(F)(F)F)cc1 | 52.6% (inactive)
C=C(C)[C@@H]1CC[C@]2(C(=O)O)CC[C@]3(C)[C@H](CC[C@@H]4[C@@]5(C)C/C(=C/c6cccc(I)c6)C(=O)C(C)(C)[C@@H]5CC[C@]43C)[C@@H]12 | 22.1% (inactive)
CN(CSc1ccc(Cl)cc1)c1ccc(CSc2ccc(Cl)cc2)cc1 | 71.8% (inactive)
C=C(C)[C@@H]1CC[C@]2(C)[C@H](CC=C3[C@@H]4CC(C)(C)CC[C@]4(C(=O)OC)CC[C@]32C)[C@@]1(C)CC/C(N)=N/O | 77.7% (inactive)
N#C/C(=C\c1ccc(-c2ccc(F)cc2)o1)c1nc(-c2ccco2)cs1 | 107% (inactive)
N#CCCCCCn1c2ccccc2c2c3c(c4c5ccccc5n(CCCCCC#N)c4c21)C(=O)N(O)C3=O | 107% (inactive)
COc1ccc(C(=O)c2cc(OC)c(OC)c(OC)c2)cc1/C=C/C(=O)c1cc(OC)c(OC)c(OC)c1 | 96.2% (inactive)
COc1ccc(C2=NN(c3nc(-c4ccc(OC)cc4)c(C#N)c(=O)n3C)C(=O)CC2)cc1 | 116% (inactive)
Cc1cc(N2CCN(C)CC2)nc(N(CCNc2ccnc3cc(Cl)ccc23)Cc2ccco2)n1 | 73.4% (inactive)
Nc1c(C(=O)Nc2c(Cl)cccc2Cl)sc2nc3c(cc12)CCCC3 | 79.7% (inactive)
Cc1cccc(C)c1NC(=O)CSC(=S)N1CCN(CCOCCO)CC1 | 103% (inactive)
Cc1ccc(Nc2c(C(N)=O)cnc3ccc(S(=O)(=O)Nc4cc(C)on4)cc23)cc1 | 88.8% (inactive)
Oc1ccc(CCC2CCCC(CCc3ccc(OCCF)cc3)N2)cc1 (stereo not given) | 96.9% (inactive)

SMILES | growth
COc1ccc(-n2c(/C=C/c3ccc(O)c(OC)c3)cc(/C=C/c3ccc(O)c(OC)c3)nc2=O)cc1 | 113% (inactive)
Nc1nc(Br)nc2c1ncn2C1CC(O)C(CO)O1 (stereo not given) | 89.4% (inactive)
Cn1cccc1/C=C1/SC(=S)N(CCc2ccc(O)cc2)C1=O | 81.8% (inactive)
CCC(c1ccc(OC)cc1)C(CC)c1ccc(O)c(CN2CCCCC2)c1 (stereo not given) | 72.8% (inactive)
COc1ccc2c(c1)c(-c1nc(-c3cn(C)c4ncccc34)cs1)cn2CCN | 97.4% (inactive)
Brc1cnc2[nH]cc(-c3nnc(-c4ccccc4)o3)c2c1 | 47% (inactive)
Brc1ccc2[nH]cc(-c3nc(-c4c[nH]c5ncccc45)cs3)c2c1 | 43.6% (inactive)
O=[N+]([O-])c1cc(S(=O)(=O)c2ccc(F)c([N+](=O)[O-])c2)ccc1F | 107% (inactive)
COc1cc2c(cc1-c1c(C)noc1C)ncc1nc(C3CCCCC3)n([C@@H](C)COC(F)F)c12 | 1.93% (active)
COc1ccc2[nH]c(-c3ccc(Cl)cc3)cc(=O)c2c1 | 93.2% (inactive)
Cc1oc(-c2ccccc2Cl)cc1C(=O)Nc1ccc(S(N)(=O)=O)cc1 | 105% (inactive)
O=C1C=C(C(O)c2ccc(O)cc2)C(=O)c2ccccc21 (stereo not given) | 104% (inactive)
O=C(O[C@@H]1Cc2c(O)cc(O)cc2O[C@@H]1c1cc(O)c(O)c(O)c1)c1cc(O)c2c(c1)OCO2 | 117% (inactive)
N=C(N)c1ccc(S(N)(=O)=O)cc1 | 92% (inactive)
C=COCCCCCCCCCCCCCCCCCC | 92.7% (inactive)
OCC(CO)(CCl)CCl | 111% (inactive)
CCNCCCn1c2c(c3ccc([N+](=O)[O-])cc3c1=O)C(=O)c1cc(OC)cnc1-2 | -89.2% (active)
O=C(N/N=C\c1ccccc1O)C1CC1 | 113% (inactive)
COc1ccc(/C=C/C(=O)NCCO)cc1 | 85% (inactive)
COc1cc2nc(Cl)nc(Nc3cccc(C(=O)/C=C/c4ccccc4)c3)c2cc1OC | 90.6% (inactive)
